# Molecular target: Neuropilin-1 (Homo sapiens) (UniProt O14786)
# Experiment: NRP-1 b1b2 CendR peptide binding inhibitors, dose response, biochemical, FP and AlphaScreen panel (AID 651650)
# Details: NRP-1 b1b2 / RPARPAR peptide binding, FP or AlphaScreen; run 1, at 100 µM (top of the series)
# Neuropilin-1 (Homo sapiens), sequence (O14786 whole entry, looked up): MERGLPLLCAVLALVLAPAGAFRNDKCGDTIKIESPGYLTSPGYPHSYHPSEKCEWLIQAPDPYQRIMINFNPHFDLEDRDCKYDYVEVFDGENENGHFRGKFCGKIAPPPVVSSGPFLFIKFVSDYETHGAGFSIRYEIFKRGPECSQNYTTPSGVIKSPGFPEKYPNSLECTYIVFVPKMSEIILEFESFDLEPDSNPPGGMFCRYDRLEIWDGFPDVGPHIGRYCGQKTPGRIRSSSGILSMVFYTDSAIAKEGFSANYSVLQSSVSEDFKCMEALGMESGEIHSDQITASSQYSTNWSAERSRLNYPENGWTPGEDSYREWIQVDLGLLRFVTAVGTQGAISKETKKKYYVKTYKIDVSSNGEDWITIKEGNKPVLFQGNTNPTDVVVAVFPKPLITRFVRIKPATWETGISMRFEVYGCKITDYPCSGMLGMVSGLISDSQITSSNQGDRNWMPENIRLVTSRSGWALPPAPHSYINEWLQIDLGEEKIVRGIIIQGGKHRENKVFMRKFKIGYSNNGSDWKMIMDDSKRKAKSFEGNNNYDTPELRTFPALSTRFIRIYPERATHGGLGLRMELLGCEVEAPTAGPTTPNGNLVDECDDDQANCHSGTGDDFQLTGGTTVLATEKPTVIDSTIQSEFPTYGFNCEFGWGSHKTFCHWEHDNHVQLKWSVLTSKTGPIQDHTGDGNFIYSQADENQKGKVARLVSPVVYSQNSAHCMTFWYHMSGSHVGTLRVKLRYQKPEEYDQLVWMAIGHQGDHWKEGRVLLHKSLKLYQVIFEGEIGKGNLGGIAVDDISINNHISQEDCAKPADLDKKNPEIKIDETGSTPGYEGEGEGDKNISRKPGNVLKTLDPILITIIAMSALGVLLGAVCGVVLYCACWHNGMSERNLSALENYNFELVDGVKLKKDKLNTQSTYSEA
row,SMILES,inhibition [%]
1,CCOc1ccc(C2CC(c3ccc(CC)cc3)n3nc(N)nc3N2)cc1 (centres undefined),4.44
2,Cc1cn([C@H]2C[C@H](O)[C@@H](CCC(=O)NCCc3ccc4ccccc4c3)O2)c(=O)[nH]c1=O,22.6
3,COc1ccccc1C(=O)NC(=O)CSc1nncn1C,30.4
4,COc1ccc(-c2noc(CN(C(=O)c3ccc4c(c3)OCO4)C(C)C)n2)cc1,27.6
5,COc1ccc(N(CC(=O)NCc2ccco2)C(=O)CCC(=O)Nc2ccccn2)cc1,-5.26
6,NS(=O)(=O)c1ccc(CNC(=S)NCc2ccc(F)cc2)cc1,42.3
7,COc1ccc(Cl)cc1NC(=O)C(C)N1CCc2ccccc21 (centres undefined),82.6
8,CC(=O)Nc1ccc2nc3c(=O)n(C)c(=O)n(C)c3nc2c1,84.8
9,CN(c1ccccc1)S(=O)(=O)c1cccc(NC(=O)CSc2nncn2C)c1,21.8
10,Cc1ccc2c(c1)C(c1ccncc1)=NNC(c1ccc(F)cc1)=N2,36.3
11,CCOC(=O)Cc1ccc(NS(=O)(=O)c2ccc(SC)cc2)cc1,19.4
12,CC1(C(=O)NCc2cccc3ccccc23)CCN1Cc1cccc2c1OCO2 (centres undefined),21
13,O=C(NNC(=O)c1ccccc1Cl)c1cccnc1,94
14,C=CCOc1c(CNc2ncn[nH]2)cccc1OCC,33.2
15,NC1=NC[C@@H](Cc2ccc(O)cc2)N1CCCCC1CCCCC1,26.5
16,OCCNc1ncnc2ccc(Br)cc12,66.8
17,CCNS(=O)(=O)c1ccc(CCC(=O)O)cc1,23.4
18,O=c1c2ccccc2nc2n1C(CSc1ccc(F)cc1)CS2 (centres undefined),101
19,CCCCc1ccc(S(=O)(=O)N2CCC3(CC2)OCCO3)cc1,16.7
20,COC(=O)C1N[C@@H]([C@@H](NC(=O)COc2ccccc2)C(=O)NCc2ccccc2)SC1(C)C (some centres undefined),18.2

row,SMILES,inhibition [%]
1,COc1ccc(Cl)cc1S(=O)(=O)N1CCN(CC(=O)C(C)(C)C)CC1,-4.16
2,COc1ccc(C2CC(O)(c3ccccc3)Oc3cc(OC)ccc32)cc1 (centres undefined),7.29
3,C=CCOc1ccc(C2/C(=C(\O)c3c(C)[nH]c(C(=O)OC)c3C)C(=O)C(=O)N2CCN(C)C)cc1 (centres undefined),3.64
4,Cn1c(=O)c2[nH]c(NCCCN3CCOCC3)nc2n(C)c1=O,44.2
5,CCOC(=O)N1CCN(C(=O)c2cc3n(n2)C(C(F)(F)F)CC(c2ccc4c(c2)OCO4)N3)CC1 (centres undefined),30.7
6,CC(NCCOCCOc1ccccc1)c1ccccc1 (centres undefined),39.6
7,Cc1ccc(C(=O)N/C(=C\c2sccc2C)C(=O)NCc2ccco2)cc1,53.9
8,O=C(c1cccc(F)c1)N1CCN(c2ccc([N+](=O)[O-])c(N3CCCCC3)c2)CC1,33.3
9,CCn1c(=O)c(C(=O)NCCNCCO)c(O)c2ccccc21,26.5
10,CC(=O)OC[C@@H]1CN(Cc2cccc(C(F)(F)F)c2)C[C@H](n2cnc3c(NCc4ccco4)ncnc32)O1,54.5
11,Cc1cnc(C(=O)OCC(=O)Nc2sc3c(c2C#N)CCC3)cn1,44.2
12,CN(C)Cc1cc(C(F)(F)F)ccc1C(O)(c1ccccc1)c1ccccc1,-5.25
13,CSc1nc2ccccc2c(=O)n1C1CCOC(C)(C)C1 (centres undefined),19.3
14,NC(=S)NNC(=S)Nc1ccccc1,9.47
15,CCC1=C(OC(=O)N(CC)CC)N2C(=O)OC(=NCC3CC3)[C@]2(Cc2ccccc2)[C@H]2C1=CC[C@H]1C(=O)N(C)C(=O)[C@H]12,-6.33
16,Cc1ccc(-n2c(-c3ccco3)nc3c(cnn3-c3ccc(C)cc3)c2=O)cc1,50.3
17,O=[N+]([O-])c1cc(-c2csc(NCCc3nc4cc(C(F)(F)F)ccc4n3CCCO)n2)ccc1Cl,33.1
18,Cc1ccccc1S(=O)(=O)Nc1nc2ccccc2nc1NCCO,25.8
19,CCn1c(SCC(=O)c2ccccc2)nnc1-c1cccs1,45.2

# Source: PubChem BioAssay AID651650 (Sanford-Burnham Center for Chemical Genomics, 2012)
